Assay outcomes (PubChem)
E coli growth-1: blocks Escherichia coli growth. AID 1053175. OD600, 23 h; stronger effect = lower value. hit rate 0.21% among 330,000. OD600 absorbance (no concentration beside the values);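 active means OD600 absorbance below the run mean of sample wells minus 3.6 SD, in any replicate, cut at about 0.56 in these data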
pCIP destab: lowers stability of the mouse p/CIP coactivator protein | Q05BA5 | F442A p/CIP-EGFP cells, EGFP fluorescence, 16 h | decrease of EGFP signal, % at 10 µM | hit rate 0.01% among 290,000;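 active means EGFP signal decrease of at least 30% at 10 µM or well 3 SD below plate mean, unless failing retest; inactive means the rest, including hits failing retest or dose response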
Target sequence (Q05BA5 1-1403): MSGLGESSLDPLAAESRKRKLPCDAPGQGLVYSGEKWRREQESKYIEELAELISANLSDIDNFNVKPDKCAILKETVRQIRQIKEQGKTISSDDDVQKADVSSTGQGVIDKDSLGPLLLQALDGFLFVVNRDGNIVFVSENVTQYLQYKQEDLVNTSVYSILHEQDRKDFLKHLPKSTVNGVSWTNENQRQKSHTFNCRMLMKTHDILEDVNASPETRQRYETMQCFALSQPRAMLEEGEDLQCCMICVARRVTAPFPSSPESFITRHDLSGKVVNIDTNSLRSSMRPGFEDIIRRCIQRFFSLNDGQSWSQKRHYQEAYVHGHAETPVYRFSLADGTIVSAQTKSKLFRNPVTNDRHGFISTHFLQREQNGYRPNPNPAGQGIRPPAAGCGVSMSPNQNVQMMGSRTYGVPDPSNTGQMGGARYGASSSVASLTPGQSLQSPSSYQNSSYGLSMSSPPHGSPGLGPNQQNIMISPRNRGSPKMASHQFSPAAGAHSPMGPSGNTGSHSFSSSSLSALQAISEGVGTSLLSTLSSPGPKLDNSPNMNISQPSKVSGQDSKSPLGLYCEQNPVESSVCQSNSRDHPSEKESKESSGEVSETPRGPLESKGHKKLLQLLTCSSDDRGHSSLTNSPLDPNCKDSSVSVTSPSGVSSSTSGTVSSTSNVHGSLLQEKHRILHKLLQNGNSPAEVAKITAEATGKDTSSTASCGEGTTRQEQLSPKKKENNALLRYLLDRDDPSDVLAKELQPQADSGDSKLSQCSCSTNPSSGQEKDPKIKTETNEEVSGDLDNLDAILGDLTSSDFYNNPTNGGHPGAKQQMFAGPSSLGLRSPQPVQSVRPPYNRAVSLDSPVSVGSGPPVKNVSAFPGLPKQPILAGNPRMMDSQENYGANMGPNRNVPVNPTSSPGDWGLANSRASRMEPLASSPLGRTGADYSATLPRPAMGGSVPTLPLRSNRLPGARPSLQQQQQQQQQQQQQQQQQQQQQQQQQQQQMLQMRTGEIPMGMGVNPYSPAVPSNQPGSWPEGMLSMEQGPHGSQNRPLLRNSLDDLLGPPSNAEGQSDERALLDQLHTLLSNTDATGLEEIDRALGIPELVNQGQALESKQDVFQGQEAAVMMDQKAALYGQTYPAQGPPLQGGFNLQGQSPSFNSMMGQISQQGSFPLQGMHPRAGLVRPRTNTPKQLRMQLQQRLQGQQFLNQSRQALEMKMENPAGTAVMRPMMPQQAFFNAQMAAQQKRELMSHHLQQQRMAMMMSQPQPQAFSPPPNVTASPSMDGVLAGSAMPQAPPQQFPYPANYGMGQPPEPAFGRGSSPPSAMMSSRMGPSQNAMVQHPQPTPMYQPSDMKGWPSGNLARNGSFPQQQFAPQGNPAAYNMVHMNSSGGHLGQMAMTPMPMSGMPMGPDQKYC
phage Ecoli inh: E. coli growth loss with phage present; growth absorbance; hit rate 0.26% among 360,000; inhibition, % at 11.9 µM; in the data active means inhibition above about 11%
Tat export inh: blocks Tat-dependent protein export in E. coli. E. coli MC4100 TorA-mCherry Tat export, fluorescence. inhibition, % at 10 µM. hit rate 0.036% among 340,000. AID 488895;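 active means mean replicate inhibition at least 50% and at least half of replicates individually reaching 50%; inconclusive means only one of the two criteria met; inactive means neither criterion met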;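 further: exported cargo escapes ClpAP degradation while cytoplasmic cargo is degraded and loses fluorescence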
AddAB inh: less growth of phage-infected E. coli with AddAB; E. coli expressing H. pylori AddAB, absorbance growth; hit rate 0.29% among 330,000; inhibition, % at 11.9 µM; in the data active means inhibition above about 12%
E coli growth-2: reduces bacterial viability in AddAB counter-screen; inhibition, % at 11.9 µM; E. coli V3065 growth, OD600 absorbance, 18 h; hit rate 0.27% among 330,000;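 active means inhibition above the campaign's mean inhibition across all tested compounds plus 3 SD, cut at about 9.9% in these data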;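 further: uninfected addAB+ strain grown without phage in ampicillin broth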
AddAB conf: growth loss of T4-infected E. coli expressing H. pylori AddAB, confirmed | E. coli V3065 expressing H. pylori AddAB, T4 phage, OD; T4 phage with gene 2 nonsense mutations | hit rate 64% among 880 | shares compounds with AddAB inh | inhibition, % at 11.9 µM;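 active means mean inhibition above a set limit taken from the earlier primary screen, cut at about 13% in these data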;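 further: higher means less bacterial growth since AddAB block lets phage replicate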
RecBCD counter: AddAB counter-screen: growth loss of RecBCD+ E. coli infected with mutant T4 phage; shares compounds with AddAB inh; E. coli V66 + mutant T4 phage, OD growth; inhibition, % at 11.9 µM; hit rate 73% among 880; AID 488955;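 active means mean inhibition above the mean of solvent-only control wells plus 3 SD, cut at about 4% in these data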;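 further: optical density read after an 18 h incubation at 37 °C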
Bact viability: counter-screen: bacterial growth inhibition | shares compounds with AddAB inh | bacterial viability, absorbance (AddAB counterscreen) | inhibition, % at 11.9 µM | hit rate 35% among 880 | AID 488956; in the data active means inhibition above about 25%
Numbers stand for hits; – = inactive; ? = inconclusive; · = no result shown. In the library only some 0.51% were active in any assay of this set; here they are far more common.

SMILES	E coli growth-1	pCIP destab	phage Ecoli inh	Tat export inh	AddAB inh	E coli growth-2	AddAB conf	RecBCD counter	Bact viability
N=C(N)c1ccc(Cl)cc1	–	–	–	–	–	–	·	·	·
COc1ccc(C(NC(C)=O)c2ccc3cccnc3c2O)c(OC)c1 (stereo unspecified)	–	–	·	–	12	–	–	6.8	–
O=C(Nc1ccc2[nH]c(=O)[nH]c2c1)c1ccc([N+](=O)[O-])o1	–	·	–	–	18.2	19.3	57.1	9.0	–
COc1ccccc1CNC(=O)c1cc(S(=O)(=O)N2CCCC2)cn1C	–	–	–	–	100	99	–	–	–
CCC1Sc2ccccc2N(CC(=O)NC2CCCCC2)C1=O (stereo unspecified)	–	–	–	–	–	–	·	·	·
O=Nc1c2nc3ccccc3n(O)c-2c2ccccc12	–	–	–	–	14	20	32	8.1	–
Cc1ccc(O)c(C(=O)CC(=O)c2ccc(Cl)cc2)c1	–	–	–	–	–	–	·	·	·
Cc1ccc(C2=NS(=O)(=O)N(C)C(C(=O)NCc3ccco3)=C2)cc1	–	–	–	–	26	–	–	–	–
COc1cc(CNC(=O)c2ccc3oc(C(C)C)nc3c2)cc(OC)c1	–	–	–	–	14	–	–	6.4	–
CCc1ccc(NC(=O)CC2C(=O)N(c3cccc(C)c3)C(=O)N2C2CC2)cc1 (stereo unspecified)	–	–	–	–	98.6	53.0	–	–	–
O=C(N/N=C\c1cccc(Cl)c1)c1ccc(Cn2cc(Br)c([N+](=O)[O-])n2)o1	·	–	–	–	28.7	25.6	28.6	4.2	–
Cc1cc(C)c(NC(=O)C2CCC(=O)N2)c(C)c1 (stereo unspecified)	–	–	–	–	–	–	·	·	·
O=C(NCCc1ccc(Cl)cc1)C1CCN(S(=O)(=O)c2cccc3nonc23)CC1	–	–	–	–	–	–	·	·	·
O=C(NCc1ccccc1)C(=O)NCC1OCCN1S(=O)(=O)c1cccs1 (stereo unspecified)	–	–	–	–	–	–	·	·	·
O=[N+]([O-])c1cc(O)c2ncccc2c1	0.134	–	–	·	14.3	15.6	33.6	8.9	–
CCCC(=O)NC(c1ccc2c(c1)OCO2)c1cc(Cl)c2cccnc2c1O (stereo unspecified)	–	–	·	–	22.7	23.7	21.4	22.1	–
CCc1ccc(C(=O)/C=C/Nc2ccc(S(=O)(=O)Nc3onc(C)c3C)cc2)cc1	–	–	–	–	14	–	–	–	–
Cc1noc(NS(=O)(=O)c2ccc(N/C=C/C(=O)c3cccnc3)cc2)c1C	–	–	–	–	13	–	–	–	–
Cc1ccc(CCNC(=O)c2cc(S(=O)(=O)N3CCOCC3)cn2C)cc1	–	–	–	–	–	–	·	·	·
O=C(Nc1cccc(F)c1)Nc1ccc(Cl)cn1	–	–	–	–	–	–	·	·	·
On1c(-c2ccccc2)nc2ccccc21	–	–	–	–	–	–	·	·	·
N/C(=N\OC(=O)Nc1ccccc1)c1ncc([N+](=O)[O-])s1	·	–	–	–	–	–	·	·	·
CCn1nnnc1SCC(=O)NCc1ccc2c(c1)OCO2	–	–	–	–	21.3	13.2	–	–	–
CC[n+]1c(/C=C/N(C)c2ccccc2)n(-c2ccccc2)c2ccc(-c3nc4ccccc4s3)cc21	0.38	–	·	–	18	35	52	6.7	–
CCOC(=O)c1cn(CC)c2cc(N3CCOCC3)c(F)cc2c1=O	0.54	–	–	–	58	53	70	–	–
SMILES	E coli growth-1	pCIP destab	phage Ecoli inh	Tat export inh	AddAB inh	E coli growth-2	AddAB conf	RecBCD counter	Bact viability
COc1ccc(C2=NS(=O)(=O)N(C)C(C(=O)NCc3ccco3)=C2)cc1OC	–	–	–	–	–	–	·	·	·
O=C(NCc1cccs1)C1CCN(S(=O)(=O)c2cccc3cccnc23)CC1	–	–	–	–	17	–	–	–	–
Cc1cccc(N(C)S(=O)(=O)c2cccc3nsnc23)c1	–	–	–	–	14.3	–	–	–	–
O=c1[nH]c(=O)n(C2CC(O)C(CO)O2)cc1C(F)(F)F (stereo unspecified)	–	·	·	·	·	·	·	·	·
c1ccc(NCn2cncn2)nc1	–	–	–	–	–	–	·	·	·
CCN(CC)CCCn1c(SCC(=O)Nc2cccc(F)c2)nnc1-c1ccoc1C	–	–	–	–	–	–	·	·	·
O=[N+]([O-])c1ccc(COc2cccnc2)cc1	–	–	–	–	–	–	·	·	·
Cc1ccc(OCC(=O)Nc2cc(C)on2)c([N+](=O)[O-])n1	–	–	–	–	19.4	15.2	42.4	6.7	25.9
CCC(=O)N1CCN(c2cc3c(cc2F)c(=O)c(C(=O)O)cn3CC)CC1	0.069	·	–	–	97	70	100	8.4	98
O=C(Oc1c(Cl)cc(Cl)c2cccnc12)c1ccco1	0.0555	–	61.3	–	49.5	48.0	63.5	60.3	57.9
Cn1ccnc1SCC(=O)c1ccc(Cl)cc1	–	–	–	–	82.1	35.4	–	–	–
COc1ccc(N2CCN(C(=O)CSc3nnc4c(C)cc5c(C)cc(C)cc5n34)CC2)cc1	–	–	–	–	96	94	–	–	–
COc1ccc(NC(=O)CSc2nnc(Cc3cccn3C)n2-c2ccc(OC)cc2)cc1	–	–	–	–	–	–	·	·	·
Cn1cc(S(=O)(=O)N2CCOCC2)cc1C(=O)NCCc1ccccc1	–	–	·	–	99	99	–	–	–
NNC(=O)/C(=C\c1cccs1)NC(=O)c1ccccc1	–	–	–	–	–	–	·	·	·
C=CCc1cccc(/C=N/NC(=O)CNc2cccc3ccccc23)c1O	·	–	–	–	–	–	·	·	·
CC1CCN(S(=O)(=O)c2ccc3c(c2)C(=NO)c2cc(S(=O)(=O)N4CCC(C)CC4)ccc2-3)CC1	–	·	–	–	–	–	·	·	·
CCn1cc(C(=O)O)c(=O)c2cc(S(=O)(=O)N3CCCCCC3)ccc21	–	–	–	–	–	–	·	·	·
O=C(COC(=O)Cc1n[nH]c(=O)c2ccccc12)Nc1c(Cl)cccc1C(F)(F)F	–	·	–	–	55.9	26.5	–	–	–
CCCCC(CC)CN=C(N)NC(N)=NCCCCCCN=C(N)NC(N)=NCC(CC)CCCC (stereo unspecified)	·	·	·	75.9	98.0	101.4	104.3	72.6	97.8
COc1ccc2[nH]c(C)c(CCN3C(=O)C4CC=CCC4C3=O)c2c1 (stereo unspecified)	–	–	–	–	–	–	·	·	·
CCCC(C)c1nnc(NC(=O)C2CC(=O)N(CCc3ccc(F)cc3)C2)s1 (stereo unspecified)	–	–	–	–	–	–	·	·	·
CC(C)CC(=O)NC(c1cccs1)c1ccc2cccnc2c1O (stereo unspecified)	–	–	·	–	25.8	35.3	25.6	22.6	–
